# Measurements reported in the supplement of paper PMC11417369.
# Whole data set: some 25,000 sequences, median “ln(normalized median fluorescence intensity)” near 9.3, cut for the highest 2% near 10. Many of the other results were omitted from the sample, so the highest values are more common in it than they were.
# Test system: PF3D7_0420300 AP2 domain 1 (GST-tagged)
# Assay: gcPBM binding intensity (ln(normalized median fluorescence intensity)); higher = stronger DNA binding
# In short: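 For binding intensity, the highest Masliner-normalised natural-log median intensity across replicate spots of either probe orientation was taken. Protein bound to the array was stained with Alexa488 anti-GST antibody and scanned at 488 nm. The protein, GST-tagged P. falciparum DNA-binding domains from E. coli at about 25 μg on average, had been applied for 1 h to an Agilent 4 × 180k array of primer-extended double-stranded 36-bp intergenic genomic probes and negative controls.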
row,Sequence,gcPBM binding intensity (ln)
1,GTATAATATGAACACACACACACACGCAAAAAAAAA [CACACA_site7036],10.1
2,AATATAAACAAACACACACACATATATATATATATT [CACACA_site5592],10.1
3,CACCCACACCAACACACACACATATATAATATATAT [CACACA_site595],10.1
4,AAAGGGGAGATATGAACACACAAAAAAAAAATATAT [CACACA_site7378],9.58
5,TAATAAATAGGACACACACACATATATATATATTAT [CACACA_site4891],10.1
6,TTTCCCATAGGAAAAACACACATATATTATATATAA [CACACA_site1981],9.12
7,TAAAAAATAAAAATTGCACACTAAAAAATTACGCAC [CACACA_site9129],9.48
8,TATATTATTTATTAGACACACATTATTAAAATATTT [CACACA_site4737],9.19
9,ATTTATTTATCAAATATTATCTTAAAAAAAAAAGAA [CACACA_negctrl_site1345],8.79
10,AAATTATAAATACCTACACACTTATCAAAATAAATT [CACACA_site5280],9.56
11,ATATATTATATAAAAAGTACTAAAATAGTAAGATGT [XGTACX_site7493],9.65
12,ACAAAAAAAAAAAAAAAAAGAAGAATATATCTATAT [CACACA_negctrl_site759],9.16
13,CAAAAACATACCTACACACACAATATGTATAAATAA [CACACA_site7617],10
14,TAAATATATTTATACACACACACCAAAGCAATAGAT [CACACA_site7393],10.3
15,TATATTTATTATAATTGTACATAAAATAAACTAAGA [XGTACX_site4318],9.19
16,TTTCGATTAAAAATTGTACAATATAAGGAGCACACA [GTGCAC_negctrl_site476],9.31
17,TATAGATACAGATACACACACACACCGACATATATA [CACACA_site5832],10.2
18,ATCATATGTATGCATACACACAAAAAGTTATTTATA [CACACA_site6325],9.37
19,CACAGTGATATAAAAACACACATGAATTATAATTTC [CACACA_site1667],9.43
20,ATAGAAGCTGTTGACGAAGAAAAAAAAAAAAAAAAA [CACACA_negctrl_site110],8.56
21,ATAACAAAATAAAACACACACACAAATGTACAGATA [CACACA_site5358],10.3
22,AATATATACATACATACATGCATACATATATATAAC [TGCATGCA_site371],9.37
23,TAGATATATAGACACACACACATTAATACCTATATT [CACACA_site7605],10.1

row,Sequence,gcPBM binding intensity (ln)
1,CCTATAAATGCATTCACACATATATATTTATATTAT [CACACA_site6086],9.26
2,ATGTTGTACAAACACACACACAAAAAAAAAATAAAA [CACACA_site2406],9.89
3,TATTTATATTTATATACACACATATATACCTATATA [CACACA_site7820],9.48
4,ATAATATATATATAAACACACAAAAAAAATTATATA [CACACA_site1534],9.74
5,TACAAAAATATATAAACACACAAATATAATATATAT [CACACA_site2942],9.74
6,TATTTTTTATGATTAACACACACACTAATAAAAAAA [CACACA_site9370],9.77
7,ATTTTTTTTTTTTTTTTGGGGGGGTATACTTTTAAA [CACACA_negctrl_site1020],10.8
8,ATTGCATATAATGGCACACATAAATCCATAATATAT [CACACA_site297],9.29
9,TATATATATAGACACACACACACATATATATATATA [CACACA_site9366],10
10,TAGAATAATCTATAAACACACAAACCCAACAAAAGA [CACACA_site6132],9.86
11,AAAAAAAAAAAAAACATACACACAAATATATACATA [CACACA_site4010],9.67
12,CTATACAATAAAAATTGTACATACATATATGTTATA [XGTACX_site5309],9.17
13,ATAGTATACAGACACACACACACACCGATATATATA [CACACA_site8511],10.3
14,ACTTATATAAAACATTAACACACAAAGAAAAAAAAT [CACACA_site8529],9.96
15,TATTTTTCCATATGCACACACACCGTATATATAATA [CACACA_site1127],10
16,AAATAATTCAAAAAAACACACAAATTACAAAATAAA [CACACA_site269],9.72
17,ACATAAAAATTATGCACACTTAATAAAGCGAAATGT [CACACA_site3183],9.45
18,CAAACAAACGGACACACACACACACCCAAAAATGAT [CACACA_site5363],10.1
19,TTTTTTTTTTTTTTTTGTACATATATATAAAAAATA [XGTACX_site2772],8.49
20,TTTTTTATTTTGTGCACACACATAAAAATATATATA [CACACA_site761],9.5
21,TGTAAATTTGGCATCACACATAAATAAACATATAAA [CACACA_site4497],9.4
22,TCAAGAGTTATATAAACACACATACATACAGACATA [CACACA_site6998],9.6
23,TAAATATCAAGACACACACACAAAAGTGAATAAATA [CACACA_site7723],9.9

row,Sequence,gcPBM binding intensity (ln)
1,ATAAATATTAAAAGTACACACAGATACACTAATTAT [CACACA_site1808],9.75
2,ATATATATATATATATGTACACATATATATACTCAC [XGTACX_site8043],9.37
3,TTTTTTTTTGTTTACACACACAAAATATTATATGTA [CACACA_site2470],9.66
4,AAAGAAGGTAAACACACACACACACCGACAAAAAAA [CACACA_site9255],10.3
5,TATATAAATAGACACACACACACCTTATAATTACTA [CACACA_site7828],10
6,TACACGCATAGACACACACACACACGCATATAAATA [CACACA_site6446],10.3
7,AGCACGCACAGACACACACACATATTTATATTTATA [CACACA_site6291],9.94
8,TATAATCATAAATACACACACATATATATATATATA [CACACA_site5224],9.54
9,AAAAAACACGGACACACACACATATACATACATACA [CACACA_site5470],10.1
10,AAAATTTTCTTTTTATGTACACATAATTTTACCGGA [XGTACX_site5276],9.18
11,AATATTATAATATAAACACACAAAATTCAATTATAT [CACACA_site3789],9.69
12,AAGGATATAACATACACACACACACCGATATATATA [CACACA_site6136],10.2
13,TATACGCATATATACACACACATATATATATATATA [CACACA_site3416],9.66
14,TATACAATCTATATAACACACATATTTATATAAAAT [CACACA_site1797],9.46
15,TCTATATAGATTTGCACACATAAAAATGCTTATATA [CACACA_site2389],9.27
16,TTTCTAATTTATATCACACACATATTTATATAGTAA [CACACA_site6813],9.41
17,ATAATCCACAAGCACACACACACACCCATATATATA [CACACA_site1268],10.2
18,CGTGGGAGCAGACACACACACACACCCATATATATA [CACACA_site334],10.1
19,TATATTGATGATGATAGTACGTATGATTAGAAAAAA [XGTACX_site8989],9.18
20,ATAATATCATCAAACGCACACATACATAAATATATT [CACACA_site5230],9.55
21,CGCGCACCCAGACACACACACACACCCATATATATA [CACACA_site2203],10.2
22,TACACAAGCAGACACACACACATATATATATATATA [CACACA_site1270],9.72
23,TAAATACAGAAACACACACACAAATATATACATACA [CACACA_site2880],10.1

row,Sequence,gcPBM binding intensity (ln)
1,AAAAGTTTTATTTAAATGAATTAATCTTTACTATAT [CACACA_negctrl_site282],9.07
2,TAGATACATACACGCACACACATATATAAATAAATA [CACACA_site6157],9.85
3,TTTTATGAAAAGTATTGTACGTATAATTTATATGTA [XGTACX_site1639],9.04
4,AACAAATACAGACACACACACACACTAATAAAAAAA [CACACA_site8067],10.3
5,AATATTAAAATATAAACACACAAAATTCAATTATAT [CACACA_site5971],9.61
6,AAGGCAAACAAACACACACACATATATACCTATATA [CACACA_site5203],10
7,AGAATAAAAAGGAACACACACACACGCATATAAATA [CACACA_site7659],10.3
8,AAAAAAAAAAAACACACACACAAAATAAACAAACAA [CACACA_site2721],10.3
9,ATAAATAAAGGACACACACACACACTAATAAAAAAA [CACACA_site8840],10.3
10,AATATAAACACAAACACACACATATATATATATATA [CACACA_site4307],9.68
11,AACATTTTTAAATATATAAAAATATATATATATATA [XGTACX_negctrl_site551],8.97
12,TTTTTTTTTCAAGAGGTGCGTGTATTTTAACAAAAA,9.03
13,AATACACGCAGACACACACACACACGCACATATATA [CACACA_site6447],10.3
14,TTCATTAAAACGAATACACACATAAATATATAAAAG [CACACA_site4824],9.62
15,TGATATCTTAAGAAATGTACAAAGATATAACCATTT [XGTACX_site1913],9.11
16,AAAAACAACACAGATAAATTAACACACACACACATA [XGTACX_negctrl_site588],10.2
17,AAAAAAAAAAATATCACACACACATAAATATAAACC [CACACA_site2278],10.2
18,AAAGAAAAAAAAAAAACACACAAAAAAAATCAAAAT [CACACA_site2871],9.94
19,ATATAAATTCAAATTACACACATTTATTTTTTTTAC [CACACA_site53],9.44
20,TATAGTGATATATACACACACTTGTCTTGTAAAAAT [CACACA_site6594],9.53
21,CGTGGGAGCGGACACACACACACACCCATATATATA [CACACA_site4340],10.1
22,ACCGTGGGAGGACACACACACACACGCACATATATA [CACACA_site6289],10.3
